Laboratory results taken from PubChem BioAssay (EPA / NIEHS).
Calls of active or inactive are those of the source. How the source made its calls: active means hit-call score of the fitted dose curve at least 0.9, where 1 is the maximum; inactive means score below 0.9.

Legend:
[1] = APR_HepG2_CellCycleArrest_24hr: Apredica 24-hour HepG2 Assay for Cell Cycle Arrest (AID 2282905); conditions: imaging, actives raise or lower the signal;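 further: cell cycle arrest scored as ratio of 2N to 4N nuclear DNA content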
Summary of the method: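 Cell cycle arrest is scored from nuclear DNA content measured by high-content imaging of Hoechst 33342-stained HepG2 cells following 24-hour treatment at ten concentrations up to 200 uM, with DMSO as baseline.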

[2] = APR_HepG2_CellLoss_24hr: Apredica 24-hour HepG2 Assay for Cell Loss (AID 2282908); conditions: high-content imaging;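 on AC50: fit in both directions so a hit may be cell loss or gain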
Summary of the method: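 Cell number is quantified by fluorescence imaging of Hoechst 33342-stained nuclei following dosing at 0.39–200 uM in 0.5% DMSO. Curves are fitted in both directions from the DMSO baseline.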

[3] = APR_HepG2_MicrotubuleCSK_24hr: Apredica 24-hour HepG2 Assay for Microtubule CSK Stabilty (AID 2282909); conditions: HepG2 microtubule cytoskeleton imaging, actives raise or lower the signal
Summary of the method: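 Steps: dose HepG2 for 24 h (0.39–200 uM, 0.5% DMSO); fix 30 min in 3.7% formaldehyde at room temperature; permeabilize; stain alpha-tubulin 60 min; image microtubule cytoskeleton at 20x. Signal change fitted in both directions relative to DMSO.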

[4] = APR_HepG2_MitoticArrest_24hr: Apredica 24-hour HepG2 Assay for Mitotic Arrest (AID 2282910); conditions: high-content imaging, actives raise or lower the signal
Summary of the method: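 HepG2 human liver cells were exposed to compounds at 0.39–200 uM (10 concentrations, duplicate) in 0.5% v/v DMSO for 24 hr, then fixed and immunostained for phospho-histone H3 with Hoechst 33342. Mitotic arrest came from HCS fluorescent imaging, fitted bidirectionally against DMSO.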

[5] = APR_HepG2_MitoMembPot_24hr: Apredica 24-hour HepG2 Assay for Mitochondrial Membrane Potential (AID 2282911); conditions: imaging, actives raise or lower the signal
Summary of the method: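 HepG2, 24 hr dosing, 10 concentrations 0.39–200 uM, 0.5% DMSO final. Live-cell MitoTracker Red CMXRos 250 nM 30 min, then 3.7% formaldehyde fix. HCS fluorescence imaging, 20x; bidirectional fit vs DMSO baseline.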

[6] = APR_HepG2_MitoMass_24hr: Apredica 24-hour HepG2 Assay for Mitochondrial Mass (AID 2282912); conditions: high-content imaging, actives raise or lower the signal
Summary of the method: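 The liver line HepG2 was dosed in duplicate across a 0.39–200 uM series, with final DMSO held at 0.5% v/v, and harvested at 24 hr. High-content imaging measured mitochondrial dye staining.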

[7] = APR_HepG2_p53Act_24hr: Apredica 24-hour HepG2 Assay for p53 Activation (AID 2282913); conditions: high-content imaging, actives raise or lower the signal;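 further: p53 protein immunofluorescence averaged per cell in HepG2 with Hoechst nuclei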
Summary of the method: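 Read-out: Cy5 immunofluorescence for p53 in fixed, permeabilized HepG2, imaged by HCS with Hoechst-defined nuclei. Dosing was 24 hr at 0.39–200 uM in 0.5% DMSO. Curves were fitted bidirectionally relative to DMSO.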

[8] = APR_HepG2_CellCycleArrest_72hr: Apredica 72-hour HepG2 Assay for Cell Cycle Arrest (AID 2282914); conditions: high-content imaging, actives raise or lower the signal
Summary of the method: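 HepG2, 72 hr exposure, 10-point 0.39–200 uM, duplicate, 0.5% DMSO final. Fix 3.7% formaldehyde 30 min RT, Triton X-100 0.5%, Hoechst 33342 2 ug/mL. ArrayScan 20x, six fields/well; DNA content per nucleus; bidirectional fit vs DMSO.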

[9] = APR_HepG2_CellLoss_72hr: Apredica 72-hour HepG2 Assay for Cell Loss (AID 2282915); conditions: high-content imaging
Summary of the method: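 HepG2 cells were exposed for 72 hr to compounds at 0.39–200 uM (ten concentrations, duplicate) in 0.5% v/v final DMSO. Nuclei were stained with Hoechst 33342 after 3.7% formaldehyde fixation, imaged at 20x, and counted; fits bidirectional versus DMSO.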

[10] = APR_HepG2_NuclearSize_24hr: Apredica 24-hour HepG2 Assay for Nuclear Size (AID 2282907); conditions: high-content imaging, actives raise or lower the signal
Summary of the method: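 Compounds in DMSO (final 0.5%) were added to human HepG2 hepatoma cells at ten concentrations up to 200 uM for 24 hr. Fixed nuclei were stained with Hoechst 33342, and nuclear diameter was quantified from automated images.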

Measured: AC50

c1ccc(N=Nc2ccccc2)cc1
active: [1] 63.1 µM
not listed: [10]
inactive: all other assays above

Cc1ccc([N+](=O)[O-])cc1
not listed: [4]
inactive: all other assays above

OCCCl
not listed: [10]
inactive: all other assays above

CC(C)(O)c1cnn2c(-c3ccc(F)c(-c4c(F)cccc4C#N)c3)cnc2n1
inactive: [1] | [7] | [8]
active: [2] 23.4 µM | [3] 89.9 µM | [4] 42.1 µM | [5] 33.1 µM | [6] 81.4 µM | [9] 23.9 µM

c1ccc(C2CO2)cc1 (stereo not drawn)
not listed: [10]
inactive: all other assays above

Nc1ccc(Cc2ccc(N)cc2)cc1
not listed: [10]
inactive: all other assays above

Nc1ccc(Cl)cc1N
active: [1] 0.162 µM | [7] 0.944 µM | [9] 1.1 µM
not listed: [4] | [8]
inactive: all other assays above

COP(=S)(OC)SCN1C(=O)c2ccccc2C1=O
not listed: [4] | [8]
inactive: all other assays above

CCC12COCN1COC2
active: [1] 45.1 µM | [4] 93.6 µM | [7] 86 µM
not listed: [10]
inactive: all other assays above

N#CC(Br)Br
inactive: [1] | [10] | [5] | [8]
active: [2] 115 µM | [3] 169 µM | [6] 86.6 µM | [9] 96.9 µM

O=C(Nc1ccccc1)c1ccccc1I
active: [1] 49.7 µM | [9] 61.8 µM
not listed: [4] | [7]
inactive: all other assays above

O=P(OCCCl)(OCCCl)OCCCl
not listed: [8] | [10]
inactive: all other assays above

CC(C)(OOC(C)(C)c1ccccc1)c1ccccc1
active: [1] 36.4 µM | [2] 69.6 µM | [3] 77.2 µM | [6] 19.6 µM | [9] 44.4 µM
inactive: [10] | [5] | [7]

[O-][Cl+]O
active: [2] 70.7 µM | [3] 73.3 µM | [4] 93.6 µM | [5] 62.5 µM | [9] 97.5 µM
inactive: [1] | [6] | [7] | [8]

CN(C)C(=O)Nc1ccc(Cl)cc1
not listed: [4]
inactive: all other assays above

CCC[CH2][Sn]([Cl])([CH2]CCC)[CH2]CCC
active: [1] 100 µM | [2] 1.12 µM | [3] 0.908 µM | [6] 100 µM | [7] 0.388 µM | [8] 0.0548 µM | [9] 0.574 µM
inactive: [10] | [5]

Cc1ccc(N=C=O)cc1N=C=O
not listed: [4] | [10]
inactive: all other assays above

OCCCBr
not listed: [4] | [8] | [10]
inactive: all other assays above

O=C(O)C1C2CCC(O2)C1C(=O)O (stereo not drawn)
inactive: [1] | [2] | [3] | [5]
active: [6] 41.4 µM | [7] 24.4 µM | [9] 21.5 µM

CCCCC(CC)COC(=O)c1ccc(C(=O)OCC(CC)CCCC)c(C(=O)OCC(CC)CCCC)c1 (stereo not drawn)
not listed: [4] | [10]
inactive: all other assays above

CC(C)(C)OOC(=O)c1ccccc1
active: [2] 33.3 µM | [3] 48.2 µM | [4] 20.5 µM | [5] 33.8 µM | [6] 34.1 µM | [7] 22.8 µM | [9] 26.6 µM
inactive: [1]

Cc1ccc(N)c(N)c1
not listed: [8] | [10]
inactive: all other assays above

CCOC(=O)[C@]1(c2ccccc2)Oc2ccccc2[C@@H]1N
inactive: [1] | [5]
active: [2] 86.7 µM | [3] 112 µM | [6] 107 µM | [9] 116 µM

C[C@]12C=CC3=C4CCC(=O)C=C4CC[C@H]3[C@@H]1CC[C@@H]2O
inactive: [1] | [3] | [5] | [6]
active: [2] 26.1 µM | [9] 21.7 µM

COC(=O)c1ccccc1N
not listed: [4] | [10]
inactive: all other assays above

CS(=O)(=O)NC(=O)c1cc(Oc2ccc(C(F)(F)F)cc2Cl)ccc1[N+](=O)[O-]
not listed: [4] | [10]
inactive: all other assays above

Nc1ccc(N=Nc2ccccc2)cc1
active: [1] 75.5 µM | [9] 99.4 µM
inactive: [2] | [3] | [5] | [6] | [7]

CO[C@@H]1[C@H](OC(=O)NC(=O)CCl)CC[C@]2(CO2)[C@H]1[C@@]1(C)O[C@@H]1CC=C(C)C
not listed: [8] | [10]
inactive: all other assays above

c1ccc(NNc2ccccc2)cc1
active: [7] 110 µM | [9] 97.9 µM
inactive: [1] | [2] | [3] | [5] | [6]

Clc1ccccc1Cl
not listed: [7] | [10]
inactive: all other assays above

Cn1cc(-c2ccccc2)c(=O)c(-c2cccc(C(F)(F)F)c2)c1
active: [1] 57.4 µM | [9] 64.3 µM
inactive: [2] | [3] | [5] | [6] | [7]

[Cl-].[Cl-].[Hg+2]
inactive: [1]
active: [2] 31.3 µM | [3] 28.9 µM | [4] 23.7 µM | [5] 74.4 µM | [6] 28 µM | [7] 15.7 µM | [9] 20.3 µM

Cc1cccc(N)c1N
inactive: [1] | [2] | [3] | [6] | [7]
active: [5] 99.9 µM | [9] 14.1 µM

C[N+](C)(C)CC1CO1 (stereo not drawn)
active: [1] 81.2 µM
not listed: [4] | [10]
inactive: all other assays above

O=C(Oc1ccc(Br)cc1)N1CCN2CCC1CC2
active: [9] 80.8 µM
not listed: [4] | [8] | [10]
inactive: all other assays above

ClC1=C(Cl)[C@]2(Cl)[C@H]3[C@H]([C@@H]4C=C[C@H]3C4)[C@@]1(Cl)C2(Cl)Cl
active: [2] 46.5 µM | [4] 25.4 µM | [6] 48.1 µM | [7] 49.7 µM | [9] 36.7 µM
inactive: [1] | [3] | [5]

CCCCCCCCCCCCCN1CC(C)OC(C)C1 (stereo not drawn)
active: [2] 91.8 µM | [3] 166 µM | [4] 97.6 µM | [6] 189 µM | [7] 66.8 µM | [9] 78.9 µM
inactive: [1] | [5]

CCOc1cccc(C2(N3CCN(c4ccccc4)CC3)CCC(C)CC2)c1 (stereo not drawn)
not listed: [4] | [10]
inactive: all other assays above

Oc1ccc2ccc3cccc4ccc1c2c34
inactive: [1] | [3]
active: [2] 77.9 µM | [4] 82.2 µM | [5] 30.6 µM | [6] 31.9 µM | [7] 49.1 µM | [9] 84 µM

C1=Cc2cccc3cccc1c23
not listed: [4] | [8] | [10]
inactive: all other assays above

CCNS(=O)(=O)C(F)(F)C(F)(F)C(F)(F)C(F)(F)C(F)(F)C(F)(F)C(F)(F)C(F)(F)F
inactive: [6]
active: [1] 25.2 µM | [2] 38.9 µM | [3] 56 µM | [5] 103 µM | [8] 36.4 µM | [9] 81.5 µM

O=Cc1ccco1
not listed: [4] | [10]
inactive: all other assays above

O=[N+]([O-])c1ccc(Oc2ccc(Cl)cc2Cl)cc1
active: [2] 80.8 µM | [9] 89.7 µM
not listed: [4] | [10]
inactive: all other assays above

CC(O)CCO (stereo not drawn)
not listed: [4] | [8] | [10]
inactive: all other assays above
